Assay results: PubChem BioAssay (NCATS)
Records with an inconclusive call do not appear. A number with no mark means an inactive call. Calls follow the shape of the dose curve; as a rule, active = well fitted cell-killing curve with a large enough effect; inconclusive = small, poorly fitted or top-dose-only effect; inactive = flat fitted curve, though single readings scatter.

Test: NCATS anti-infectives library activity on HEK293 viability as a counter-qHTS vs the C. elegans viability qHTS (AID 1745854)
Conditions: HEK293 viability counter-screen; series mostly up to 41.8 µM; activity change, negative = cytotoxicity: at the top concentration
Outline: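 HEK293 cells, 1500 per well, exposed 24 hr at 37C in 5% CO2 to compounds in a 1:5 titration, up to 41.7 uM final. Viability read as CellTiter-Glo luminescence after 10 min at room temperature.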
% is scaled to controls: 0 for no effect and ±100 for the full control effect.

Structure (SMILES) | activity change, negative = cytotoxicity
OC[C@H]1O[C@@H](Oc2ccc(O)cc2)[C@H](O)[C@@H](O)[C@@H]1O | 5.69% [at 83.3 µM]
C[C@H]1[C@H]2CC[C@H]3[C@@H]4CC=C5C[C@@H](N(C)C)CC[C@]5(C)[C@H]4CC[C@]23CN1C | -25.4% [at 8.35 µM]
COc1cc(C(=O)NCc2ccc(OCCN(C)C)cc2)cc(OC)c1OC | -14.5%
C=C[C@H]1CN2CC[C@H]1C[C@@H]2[C@@H](O)c1ccnc2ccc(OC)cc12 | -5.24%
CCCN(CCC)S(=O)(=O)c1ccc(C(=O)O)cc1 | 6.99%
O=C(O)P(=O)(O)O | -3.64%
CC(=O)O[C@]1(C(C)=O)CC[C@H]2[C@@H]3C=C(C)C4=CC(=O)CC[C@]4(C)[C@H]3CC[C@@]21C | -6%
CCN(CC)CCNc1ccc(CO)c2sc3ccccc3c(=O)c12 | -4.13%
CC(C)Nc1cccnc1N1CCN(C(=O)c2cc3cc(NS(C)(=O)=O)ccc3[nH]2)CC1 | -0.642%
CCCCCCCCCCC[C@@H](C[C@@H]1OC(=O)[C@H]1CCCCCC)OC(=O)[C@H](CC(C)C)NC=O | 2.78%
O=C(Nc1ccccc1)OCC(CN1CCCCC1)OC(=O)Nc1ccccc1 (stereo not drawn) | -18.3%
O=C1C(=O)c2ccccc2C(O)=C1C1CCC(c2ccc(Cl)cc2)CC1 (stereo not drawn) | -4.74%
O=C(O)CCc1nc2ccccc2[nH]1 | -3.62%
